In the supplement of paper PMC10338343:
± gives the standard deviation. Over roughly 6,200 sequences, “pre-steady-state target cleavage rate” has its median near 0.29; the highest 2% begin near 2. The sample holds the highest values, similar sequences and a random draw of the others, so the mix is not that of the screen.

What follows are sequences tested on MIWI (PIWIL1) piRISC loaded with piRNA #1 (30 nt) (assay: pre-steady-state target cleavage rate (min^-1); MIWI and MILI are mouse PIWI proteins and EfPiwi is from a freshwater sponge; tags in brackets are library labels; higher = faster piRNA-guided slicing of the target). Conditions: guide: piRNA #1 5'p-UGAGGUAGUAGGUUGUAUAGUAUCCAGAGG; auxiliary factor: 500 nM mouse GTSF1.
In short: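 In Cleave-'n-Seq, a transcribed, DNA-blocked target RNA library (0.1 nM) was combined with 1 nM active affinity-purified piRISC bearing one synthetic guide, with or without 500 nM GTSF1 partner protein. Reactions ran in HEPES–potassium acetate buffer at 33 °C for 0–8 or 0–960 min. Uncleaved targets were sequenced and normalised to depth and to weakly complementary targets, three trials were pooled, and k3 was capped at 0.0001 min^-1. The pre-steady-state cleavage rate was obtained by fitting a burst-and-steady-state model.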

| Sequence | pre-steady-state target cleavage rate |
| --- | --- |
| GGACUGGAAACUUUACAACCUACUACCUCA | 0.689 ± 0.076 |
| GCUCUGGAUACUAUACAAGCUACUAGCUCA | 0.745 ± 0.073 |
| GCUCUGGAUACUAUACAACCUACCUACCUCA | 1.63 ± 0.091 |
| GCUUUGGAUACUAUACAACCUACUACCUCA | 1.91 ± 0.11 |
| GCACUGGAUACAAUACAACCUACUACCUCA | 1.8 ± 0.1 |
| GGUGCUGGAUACUAUACAACCUACUACCUCA | 1.85 ± 0.11 |
| GCUCUGGAUACUAUACAACCUACUACCUUCA | 1.9 ± 0.13 |
| GCUCUGGAUACUAUCCAACCUACUACCUCA | 2.05 ± 0.14 |
| GCUCUGCAUACUUUACAACCUACUACCUCA | 1.68 ± 0.11 |
| GGAGACGAUUCUAUACAACCUACUACGUCA | 0.92 ± 0.069 |
| CCUCUCGAUACUAUACAACCUACUACCUGA | 0.985 ± 0.087 |
| GGAGACCUAUGUAUACAACCUACUACCUGCA | 0.0855 ± 0.011 |
| GGAGACCAUACUAUUCAACCUACUACCACA | 1.05 ± 0.078 |
| GCUCUGGAUACUAUUCAACCUACUACCACA | 1.9 ± 0.16 |
| GCUCGGGAUACUAUACAACCUACUACCUCA | 1.5 ± 0.071 |
| GGUCUGGAUACUAUACUACCUACAACCUCA | 0.456 ± 0.054 |
| CCUCUGGAUACUAUACAACCUACCUACCUCA | 1.8 ± 0.11 |
| GCUCUUGGAUACUAUACAACCUACUACCUCA | 2.1 ± 0.1 |
| GGUCUGAGAUACUAUACAACCUACUACCUCA | 1.89 ± 0.11 |
| GGAGUGGAUUCUAUACAACCUACUACGUCA | 0.522 ± 0.048 |
| GGAGAGGUUACUAAACAACCUACUACCUCA | 1.21 ± 0.08 |
| GGUCUGGAUUCUAAACAACCUACUACCUCA | 1.23 ± 0.071 |
| CCUCUGGCUACUAUACAACCUACUACCUCA | 2.25 ± 0.11 |
| CCUCUGCAUACUAUUCAACCUACUACCUCA | 2.21 ± 0.14 |
| GCUCUCGAUACUAUACAACCUACAACCUCA | 1.01 ± 0.078 |

| Sequence | pre-steady-state target cleavage rate |
| --- | --- |
| GCUGUGCAUACUAUACAACCUACUACCUCA | 1.91 ± 0.12 |
| CCUCUCGAUACUAUUCAACCUACUACCUCA | 2.27 ± 0.15 |
| GCUCUGGAUACUAUACAACCUACUACCUAA | 1.83 ± 0.12 |
| GGAGACGAUUCAAUACAACCUACUACCUCA | 0.502 ± 0.063 |
| GGACUCGAUACUAUACAACCUACUACCACA | 0.579 ± 0.063 |
| CCAGUGGAUACUAUACAACCUACUACCUCA | 2.01 ± 0.11 |
| CACUCUGGAUACUAUACAACCUACUACCUCA | 2.09 ± 0.12 |
| GCUCUGGAUACUAUACAACCUACUACCUCC [g2:g29:cont:t1C] | 2 ± 0.13 |
| CCUCAGGUUACUAUACAACCUACUACCUCA | 2.5 ± 0.16 |
| CCUCUGGAUACUAUUCAACCUACUACCACA | 2.19 ± 0.18 |
| GCUCUGGAUACUACACAACCUACUACCUCA | 1.89 ± 0.095 |
| GCUCUGGAUACUAUACAACCUACUACCUCG [g2:g29:cont:t1G] | 1.29 ± 0.098 |
| CCUCUGCAUACUAUACAACCUACAACCUCA | 1.7 ± 0.12 |
| GGUCUGGAUACUAUUCAACCUACUACCACA | 0.506 ± 0.045 |
| GGUCUGGAAACUAUACAACCUACUACCACA | 0.461 ± 0.05 |
| GGAGACCUUACUAUUCAACCUAGUACCUCA | 0.395 ± 0.04 |
| GGAGUGGUUACUAUACAACCUAGUACCUCA | 0.371 ± 0.05 |
| GGAGACCUAACUAUACAACCUAGUUCCUCA | 0.0155 ± 0.0059 |
| GCUCUGGAUACUAUACAACCUACUAUCCUCA | 1.51 ± 0.11 |
| GGAGACGAUACAAUACAACCUACUUCCUCA | 0.408 ± 0.056 |
| CCUCUGGAUAGAAUACAACCUACUACCUCA | 1.24 ± 0.066 |
| GGUCUGCAUACAAUACAACCUACUACCUCA | 1.45 ± 0.11 |
| GCUCAGCAUACUAUACAACCUACUACCUCA | 1.83 ± 0.11 |
| GCUCUGGCAUACUAUACAACCUACUACCUCA | 2.17 ± 0.12 |
| GGAGACGAUACUAUACAACCUACUACCUCG [g2:g24:cont:t1G] | 1.1 ± 0.063 |

| Sequence | pre-steady-state target cleavage rate |
| --- | --- |
| CCUCUGGUUUCUAUACAACCUACUACCUCA | 2.25 ± 0.15 |
| GCUUGGAUACUAUACAACCUACUACCUCA | 1.87 ± 0.12 |
| CCUCUGGAUACUAUACAAACUACUACCUCA | 1.27 ± 0.047 |
| GGAGUGGAUACUAUACAACCUACUCACCUCA | 0.793 ± 0.088 |
| GGACUGGAUACUAUACAACCUCCUACCUCA | 0.801 ± 0.052 |
| CCUCUGCAUACUUUACAACCUACUACCUCA | 2.13 ± 0.15 |
| GGAGACCUAUCUUUUCAACCUACUACCUCA | 0.0982 ± 0.032 |
| GCACUGGAUACUAUACAUCCUACUACCUCA | 1.88 ± 0.096 |
| GGUCUGGAUACUAUACAACCUACUACCUCC [g2:g28:cont:t1C] | 1.54 ± 0.11 |
| GGAGAGGAUACUAUACAUCCUACUUCCUCA | 0.0568 ± 0.0099 |
| GGAGUGGAUACUAUACAACCUACGUACCUCA | 0.712 ± 0.076 |
| GCUCUGGAUAGUAUACUACCUACUACCUCA | 0.858 ± 0.049 |
| GGUCUCGAUACUUUACAACCUACUACCUCA | 1.54 ± 0.093 |
| CCUCUGGAUACUAUACAACCUACUUCCACA | 0.337 ± 0.05 |
| GCACUGGAUACUAUACAACCAACUACCUCA | 0.167 ± 0.017 |
| GGAGACGAUACUAUACAACAUACUACCUCA | 1.16 ± 0.077 |
| GGUCUGGAUACUAUGCAACCUACUACCUCA | 1.73 ± 0.12 |
| GGAGUGGUUACAAUACAACCUACUACCUCA | 1.2 ± 0.079 |
| GCUCACGAUACUAUACAACCUACUACCUCA | 1.83 ± 0.092 |
| ACUCUGGAUACUAUACAACCUACUACCUCA | 2.19 ± 0.13 |
| CCUGCUGGAUACUAUACAACCUACUACCUCA | 2.06 ± 0.12 |
| GGACAGGAUACUAAACAACCUACUACCUCA | 1.64 ± 0.11 |
| CCUCUGGAUACUAUACAACCUACUACCUCU [g2:g30:cont:t1U] | 2.36 ± 0.14 |
